Several values for one entry are separate records, joined by “and”; a condition that tells them apart may be missing. Equal values may be shown once. Inconclusive results are not listed. Entries that show only a call come without a potency. The source holds several records for some structures; these can differ, active in one and inactive in another. Activity calls are given as the source filed them. Unless noted, the call rests on the fitted dose curve; in most records, active means well fitted curve in the direction sought with a large enough effect in the repeat runs; inconclusive means weak or mixed curves; inactive means no such curve, though single readings can be large; an effect the other way counts as inactive or inconclusive.
How the values were obtained:
[1] = qHTS assay to identify small molecule antagonists of the retinoid acid receptor (RAR) signaling pathway - cell viability counter screen (AID 1159551); further: nearly all actives have a fitted effect of over 35% in size; further: potency means the concentration at half of the fitted maximal effect
In short: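 C3RL4 RARE-luciferase cells, 1,000/well, incubated overnight, then dosed with compound plus 1 uM retinol (final). After 6 hr at 37 C, viability read by CellTiter-Glo ATP luminescence following 30 min at room temperature.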

[2] = qHTS assay to identify small molecule agonists of the retinoic acid receptor (RAR) signaling pathway (AID 1159553); further: potency means the concentration at half of the fitted maximal effect
In short: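 C3RL4 RARE-luciferase cells were seeded at 1,000/well and grown overnight at 37 C, then exposed to compounds for 6 hr at 37 C, 5% CO2. Luciferase reagent was added and luminescence was read after 30 min at room temperature.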

[3] = qHTS assay to identify small molecule antagonists of the estrogen related receptor (ERR) signaling pathway from Tox21 library - cell viability counter screen (AID 1224834); further: nearly all actives have a fitted effect of over 30% in size; further: potency means the concentration at half of the fitted maximal effect
In short: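 ERR reporter cells, 2,000 per well, rested 6 h, then exposed to compound in DMSO for 17.5 hours at 37 C. Viability read as fluorescence after 30 min with CellTiter-Fluor.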

[4] = target: Luciferin 4-monooxygenase (Photinus pyralis) (UniProt P08659); assay: qHTS assay to identify small molecule inhibitors of firefly luciferase (AID 1224835); further: nearly all actives have a fitted effect of over 25% in size; further: potency means the concentration at half of the fitted maximal effect
In short: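 Biochemical qHTS: compounds run as interplate titrations against purified firefly enzyme, with D-luciferin and ATP each at its KM concentration. Light output recorded by CCD imaging.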

[5] = qHTS assay to identify small molecule agonists of the constitutive androstane receptor (CAR) signaling pathway - cell viability counter screen (AID 1224836); further: nearly all actives have a fitted effect of over 45% in size; further: potency means the concentration at half of the fitted maximal effect
In short: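 Multiplexed viability check: HepG2-CYP2B6-hCAR cells, 15-point compound dosing, 0.75 uM PK11195 final, 23 h at 37 C, CellTiter-Fluor fluorescence.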

[6] = qHTS assay to identify small molecule antagonists of the constitutive androstane receptor (CAR) signaling pathway - cell viability counter screen (AID 1224837); further: nearly all actives have a fitted effect of over 45% in size; further: potency means the concentration at half of the fitted maximal effect
In short: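 HepG2 cells stably carrying hCAR and CYP2B6-2.2kb reporter, stimulated with 50 nM CITCO and compounds at 15 concentrations for 23 h at 37 C. Viability measured by CellTiter-Fluor fluorescence.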

[7] = target: Nuclear receptor subfamily 1 group I member 3 (Homo sapiens) (UniProt Q14994); assay: qHTS assay to identify small molecule antagonists of the constitutive androstane receptor (CAR) signaling pathway (AID 1224838); further: nearly all actives have a fitted effect of over 40% in size; further: potency means the concentration at half of the fitted maximal effect
In short: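 HepG2 cells stably carrying hCAR and a CYP2B6-2.2kb luciferase reporter, seeded 4 hrs before compound (15 concentrations). Stimulated with 50 nM CITCO for 24 hr at 37 C. ONE-Glo luminescence read after 30 min at room temperature.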

[8] = target: Nuclear receptor subfamily 1 group I member 3 (Homo sapiens) (UniProt Q14994); assay: qHTS assay to identify small molecule agonists of the constitutive androstane receptor (CAR) signaling pathway (AID 1224839); further: nearly all actives have a fitted effect of over 15% in size; further: potency means the concentration at half of the fitted maximal effect
In short: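 Using human hepatoma HepG2 cells engineered with hCAR and a CYP2B6-2.2kb reporter, 15-concentration compound series were incubated 24 h alongside PK11195 at 0.75 uM final, with luminescence quantified afterwards.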

[9] = qHTS assay to identify small molecule antagonists of the estrogen related receptor signaling pathway with the pleiotropic PPARgamma coactivator (PGC) from Tox21 10K library - cell viability counter screen (AID 1224840; active means well fitted cell-killing curve with a large enough effect in the repeat runs, not every such curve was filed as active; further: nearly all actives have a fitted effect of over 40% in size; further: potency means the concentration at half of the fitted maximal effect)
In short: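 PGC/ERR cells (2,000/well) plated 6 h, then compound-treated for 17.5 h at 37 C. Viability measured by CellTiter-Fluor fluorescence after 30 min at 37 C, multiplexed with the pathway assay.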

[10] = qHTS assay to identify small molecule agonists of the estrogen related receptor signaling pathway with the pleiotropic PPARgamma coactivator (PGC) from Tox21 10K library (AID 1224842); further: nearly all actives have a fitted effect of over 15% in size
In short: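 PGC/ERR reporter cell line, 2,000 cells per well, incubated 6 h at 37 C before 23 nL compound in DMSO was added. After 18 h at 37 C, One-Glo luminescence read following 30 min at room temperature.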

[11] = target: Thyrotropin receptor (Homo sapiens) (UniProt P16473); assay: qHTS assay to identify small molecule agonists of the thyroid stimulating hormone receptor (TSHR) signaling pathway (AID 1224843; calls by dose curve; further: nearly all actives have a fitted effect of over 45% in size; further: potency means the concentration at half of the fitted maximal effect)
In short: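 TSHR-HEK293 cells in agonist mode, 30 min room-temperature step, then cAMP measured by competitive HTRF (cAMP-d2 with anti-cAMP cryptate) after 1 h at room temperature. Tested at 15 concentrations in triplicate.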

[12] = qHTS assay to identify small molecule agonists of the hypoxia (HIF-1) signaling pathway - cell viability counter screen (AID 1224844; calls by dose curve; further: nearly all actives have a fitted effect of over 50% in size; further: potency means the concentration at half of the fitted maximal effect)
In short: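 HRE-bla ME-180 cells, 2,000/well in 0.5% dialyzed FBS medium, treated 17 h at 37C with compounds. Viability read in the same wells as the bla reporter, by CellTiter-Glo luminescence after 30 min at room temperature.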

[13] = qHTS assay to identify small molecule antagonists of the retinoic acid receptor (RAR) signaling pathway (AID 1159552; further: nearly all actives have a fitted effect of over 50% in size; further: potency means the concentration at half of the fitted maximal effect)
In short: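 Using a RARE-driven luciferase construct in C3RL4 cells, retinol at 1 uM final provided the agonist stimulus while compounds were co-applied. After 6 hours at 37 C, luminescence was recorded to flag inhibitors of retinol signaling.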

[14] = qHTS assay to identify small molecule antagonists of the estrogen related receptor signaling pathway with the pleiotropic PPARgamma coactivator (PGC) from Tox21 10K library (AID 1224841; call rule not given here; further: actives are mostly falling curves and most rising ones were filed inactive; nearly all actives have a fitted effect of over 50% in size; further: potency means the concentration at half of the fitted maximal effect)
In short: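 PGC/ERR cell line, 2,000 cells/well, pre-incubated 6 hours at 37 C, then exposed to compounds for 18 hours at 37 C; luciferase read with One-Glo luminescence after 30 min at room temperature.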

Chain of Luciferin 4-monooxygenase (Photinus pyralis) (P08659 whole entry, looked up): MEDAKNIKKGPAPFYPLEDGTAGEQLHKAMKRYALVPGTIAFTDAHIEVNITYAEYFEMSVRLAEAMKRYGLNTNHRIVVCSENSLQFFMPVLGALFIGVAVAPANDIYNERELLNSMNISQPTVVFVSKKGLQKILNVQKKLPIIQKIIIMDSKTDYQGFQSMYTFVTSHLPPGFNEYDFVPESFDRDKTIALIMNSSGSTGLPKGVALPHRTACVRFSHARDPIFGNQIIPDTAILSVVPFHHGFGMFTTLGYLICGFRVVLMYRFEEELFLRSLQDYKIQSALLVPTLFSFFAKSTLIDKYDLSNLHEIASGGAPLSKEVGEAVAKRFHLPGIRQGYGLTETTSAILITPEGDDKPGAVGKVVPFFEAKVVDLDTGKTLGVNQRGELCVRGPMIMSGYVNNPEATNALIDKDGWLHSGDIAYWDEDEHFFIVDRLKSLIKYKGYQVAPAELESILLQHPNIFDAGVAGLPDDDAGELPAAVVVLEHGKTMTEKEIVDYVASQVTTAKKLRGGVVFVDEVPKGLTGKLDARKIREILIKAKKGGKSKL
Chain of Nuclear receptor subfamily 1 group I member 3 (Homo sapiens) (Q14994 whole entry, looked up): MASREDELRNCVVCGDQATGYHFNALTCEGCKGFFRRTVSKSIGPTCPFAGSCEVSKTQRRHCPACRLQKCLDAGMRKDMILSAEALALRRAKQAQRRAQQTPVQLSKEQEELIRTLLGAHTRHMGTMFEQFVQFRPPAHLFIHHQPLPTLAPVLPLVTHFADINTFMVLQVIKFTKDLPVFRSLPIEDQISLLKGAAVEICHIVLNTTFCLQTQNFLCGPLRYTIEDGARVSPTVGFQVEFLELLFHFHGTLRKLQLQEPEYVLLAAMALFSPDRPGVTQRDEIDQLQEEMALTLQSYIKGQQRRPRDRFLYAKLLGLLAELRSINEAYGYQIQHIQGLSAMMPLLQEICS
Chain of Thyrotropin receptor (Homo sapiens) (P16473 whole entry, looked up): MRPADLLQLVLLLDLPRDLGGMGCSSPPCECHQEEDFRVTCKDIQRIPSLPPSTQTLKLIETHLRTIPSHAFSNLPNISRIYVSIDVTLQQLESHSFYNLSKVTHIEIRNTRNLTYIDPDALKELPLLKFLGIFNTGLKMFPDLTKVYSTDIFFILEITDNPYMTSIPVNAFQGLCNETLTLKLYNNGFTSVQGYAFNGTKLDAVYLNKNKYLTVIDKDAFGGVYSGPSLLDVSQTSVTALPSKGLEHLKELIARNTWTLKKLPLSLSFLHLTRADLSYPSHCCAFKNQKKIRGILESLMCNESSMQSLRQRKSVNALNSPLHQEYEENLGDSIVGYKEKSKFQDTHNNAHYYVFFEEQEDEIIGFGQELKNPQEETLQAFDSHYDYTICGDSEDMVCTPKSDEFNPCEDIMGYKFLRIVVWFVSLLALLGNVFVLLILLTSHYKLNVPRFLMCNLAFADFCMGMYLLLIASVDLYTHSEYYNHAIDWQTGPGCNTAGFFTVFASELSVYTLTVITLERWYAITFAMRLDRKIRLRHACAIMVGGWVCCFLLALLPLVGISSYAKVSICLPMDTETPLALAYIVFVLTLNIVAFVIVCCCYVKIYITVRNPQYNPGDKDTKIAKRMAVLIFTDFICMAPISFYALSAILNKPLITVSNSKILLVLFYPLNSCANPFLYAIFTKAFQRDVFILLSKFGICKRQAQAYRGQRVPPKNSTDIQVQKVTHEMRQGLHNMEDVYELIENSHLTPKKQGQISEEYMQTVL

| SMILES | Potency [1] | Potency [2] | Potency [3] | Potency [4] | Potency [5] | Potency [6] | Potency [7] | Potency [8] | Potency [9] | Potency [10] | Potency [11] | Potency [12] | Potency [13] | Potency [14] |
| --- | --- | --- | --- | --- | --- | --- | --- | --- | --- | --- | --- | --- | --- | --- |
| CC[N+]1(C)CCCC(OC(=O)C(O)(c2ccccc2)c2ccccc2)C1 (configuration not stated) | inactive | inactive | inactive | inactive | inactive | inactive | inactive | inactive | inactive | inactive | inactive | inactive | – | – |
| CCC(C)(C)c1ccc(O)c(C(C)(C)CC)c1 | 53.9 µM (active) and 30.6 µM (active) | – | 48 µM (active) | inactive | 60.4 µM (active) | – | 60.4 µM (active) | inactive | 53.9 µM (active) and inactive | inactive | 13.5 µM (active) and 24.3 µM (active) | 19.3 µM (active) and 24.5 µM (active) | 24.3 µM (active) | 60.4 µM (active) and inactive |
| CN(C1CCCCC1)C1CCCCC1 | inactive | – | inactive | inactive | inactive | inactive | inactive | inactive | inactive | – | inactive | inactive | inactive | – |
| O=C(Cc1ccccc1)c1ccccc1 | inactive | – | inactive | 71 µM (active) | inactive | inactive | inactive | 54.5 µM (active) | inactive | – | inactive | inactive | inactive | – |
| O=C(N/N=C/c1ccc([N+](=O)[O-])o1)c1cc([N+](=O)[O-])cc([N+](=O)[O-])c1O | inactive | – | 11.9 µM (active) | 21.9 µM (active) | 11.9 µM (active) | 10.6 µM (active) | inactive | 15 µM (active) | 11.9 µM (active) | – | inactive | inactive | inactive | – |
| CCCCCCCCCCCCN(C)C | inactive | inactive | inactive | inactive | inactive | inactive | inactive | inactive | inactive | inactive | inactive | inactive | – | inactive |
| CON(C)C(=O)Nc1ccc(Cl)cc1 | inactive | – | – | inactive | – | inactive | – | – | inactive | – | inactive | inactive | inactive | – |
| CC[N+]1(CCOC(=O)C(O)(c2ccccc2)c2ccccc2)CCCCC1 | inactive | inactive | inactive | inactive | inactive | inactive | inactive | inactive | inactive | – | inactive | inactive | – | – |
| CC(C)CCON=O | inactive | inactive | inactive | inactive | inactive | inactive | inactive | inactive | inactive | – | inactive | inactive | – | – |
| C[C@H]1[C@@H]2Cc3ccc(O)cc3[C@@]1(C)CCN2C | inactive | inactive | – | inactive | inactive | inactive | – | – | inactive | inactive | inactive | inactive | inactive | inactive |
| COc1cc(CC(C)N)c(OC)cc1Br (configuration not stated) | inactive | – | – | inactive | – | – | – | – | – | inactive | inactive | inactive | inactive | – |
| CCC1(CCC(C)C)C(=O)NC(=O)NC1=O | inactive | inactive | – | inactive | inactive | inactive | inactive | inactive | inactive | – | – | inactive | inactive | – |
| Nc1cc(Cl)cc(C(=O)O)c1Cl | inactive | inactive | inactive | inactive | inactive | inactive | inactive | inactive | inactive | inactive | – | inactive | – | inactive |
| c1ccc2c(c1)-c1cccc3cccc-2c13 | inactive | inactive | – | – | inactive | inactive | inactive | 34.7 µM (active) and 30.6 µM (active) | inactive | – | inactive | inactive | inactive | – |
| C#C[C@]1(O)CC[C@H]2[C@@H]3CCC4=CC(=O)CCC4=C3C=C[C@@]21CC | inactive | – | 21.1 µM (active) | inactive | inactive | inactive | inactive | inactive | inactive | – | – | inactive | 9.44 µM (active) | – |
| c1ccc2sc(SNC3CCCCC3)nc2c1 | inactive | 30.3 µM (active) and 68.6 µM (active) | inactive | 11.1 µM (active) and 22.4 µM (active) | inactive | inactive | inactive | 53.9 µM (active) | inactive | – | inactive | – | – | – |
| NP(N)(=O)NC(=O)c1ccc(F)cc1 | inactive | inactive | – | inactive | – | inactive | – | – | inactive | inactive | inactive | inactive | inactive | inactive |
| COc1ccc(C(=O)c2c(C)n(CCN3CCOCC3)c3ccccc23)cc1 | inactive | inactive | – | inactive | inactive | inactive | – | – | inactive | inactive | – | inactive | inactive | inactive |
| SCc1ccccc1 | inactive | – | inactive | – | – | inactive | inactive | inactive | inactive | – | inactive | inactive | inactive | – |
| CNC(=O)Oc1cccc(N=CN(C)C)c1 | inactive | inactive | – | inactive | inactive | inactive | inactive | inactive | inactive | – | inactive | inactive | inactive | – |
| CCCSP(=S)(OCC)Oc1ccc(SC)cc1 (configuration not stated) | inactive | – | inactive | inactive | inactive | inactive | inactive | 21.7 µM (active) | inactive | inactive | 19.3 µM (active) | inactive | inactive | inactive |
| Cc1ccc2c(C)cccc2c1 | inactive | inactive | inactive | inactive | inactive | inactive | inactive | inactive | inactive | – | inactive | inactive | – | – |

— PubChem BioAssay (Tox21)
